Laboratory results as given in paper PMC7862700, “An all-to-all approach to the identification of sequence-specific readers for epigenetic DNA modifications on cytosine”.

Legend:
Assay in all cases: DAPPL (digital affinity profiling via proximity ligation, sequencing); 10 mM Tris-HCl pH 7.5, 50 mM NaCl, 1 mM DTT, 4% glycerol, room temperature, 30 min; GST-TFs on glutathione beads, 16-mer random dsDNA library, 0.1% formaldehyde crosslink after washing; high values mean tight binding
[1] = molecular target: T1, FLI1 (Homo sapiens, UniProt Q01543 1-452); conditions: protein: recombinant; tags: N-terminal GST; dsDNA, one strand shown
T1 sequence: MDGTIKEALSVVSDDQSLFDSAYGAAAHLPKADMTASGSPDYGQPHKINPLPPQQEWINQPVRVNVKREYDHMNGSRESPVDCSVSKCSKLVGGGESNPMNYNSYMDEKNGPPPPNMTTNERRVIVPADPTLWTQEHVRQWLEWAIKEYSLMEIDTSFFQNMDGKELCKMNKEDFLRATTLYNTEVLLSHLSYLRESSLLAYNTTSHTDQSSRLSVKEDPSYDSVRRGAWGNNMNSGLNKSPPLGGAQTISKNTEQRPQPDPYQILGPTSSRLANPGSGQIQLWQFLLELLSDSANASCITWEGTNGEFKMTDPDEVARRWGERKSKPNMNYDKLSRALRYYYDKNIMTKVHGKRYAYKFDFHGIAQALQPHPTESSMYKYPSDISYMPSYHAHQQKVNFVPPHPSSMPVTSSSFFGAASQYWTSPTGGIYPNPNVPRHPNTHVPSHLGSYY
Method in brief: (§1)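 Human transcription factors carrying a GST fusion were produced in yeast, bound to glutathione beads, tagged with DNA barcodes and pooled together with a tag-only sample. Each pool was held with 200 nmole of a random double-stranded 16-mer DNA library in Tris/NaCl/DTT/glycerol buffer for 30 min at room temperature, then washed, crosslinked in 0.1% formaldehyde, proximity-ligated with BsaI/T4 ligase (1 h, 37 °C), PCR-amplified and sequenced on an Illumina NextSeq500. Binding signal is the read frequency of each hexamer for a given factor divided by its frequency in the tag-only sample.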

[2] = molecular target: T2, ELK1 (Homo sapiens, UniProt P19419 1-428); conditions: protein: recombinant; tags: N-terminal GST; dsDNA, one strand shown
T2 sequence: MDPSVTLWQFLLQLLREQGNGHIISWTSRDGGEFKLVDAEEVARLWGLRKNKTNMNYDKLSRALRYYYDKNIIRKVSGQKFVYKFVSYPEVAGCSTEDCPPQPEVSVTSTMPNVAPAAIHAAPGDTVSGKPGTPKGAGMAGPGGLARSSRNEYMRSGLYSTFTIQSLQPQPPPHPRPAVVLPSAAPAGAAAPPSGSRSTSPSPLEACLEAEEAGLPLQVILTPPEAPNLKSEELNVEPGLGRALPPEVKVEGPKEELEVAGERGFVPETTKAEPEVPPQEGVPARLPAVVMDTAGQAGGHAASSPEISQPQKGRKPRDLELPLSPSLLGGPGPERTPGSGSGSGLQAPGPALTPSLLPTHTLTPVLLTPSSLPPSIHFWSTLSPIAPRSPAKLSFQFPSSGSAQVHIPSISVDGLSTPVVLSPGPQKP
Method in brief: as §1

[3] = molecular target: T3, GABPA (Homo sapiens, UniProt Q06546 1-454); conditions: protein: recombinant; tags: N-terminal GST; dsDNA, one strand shown
T3 sequence: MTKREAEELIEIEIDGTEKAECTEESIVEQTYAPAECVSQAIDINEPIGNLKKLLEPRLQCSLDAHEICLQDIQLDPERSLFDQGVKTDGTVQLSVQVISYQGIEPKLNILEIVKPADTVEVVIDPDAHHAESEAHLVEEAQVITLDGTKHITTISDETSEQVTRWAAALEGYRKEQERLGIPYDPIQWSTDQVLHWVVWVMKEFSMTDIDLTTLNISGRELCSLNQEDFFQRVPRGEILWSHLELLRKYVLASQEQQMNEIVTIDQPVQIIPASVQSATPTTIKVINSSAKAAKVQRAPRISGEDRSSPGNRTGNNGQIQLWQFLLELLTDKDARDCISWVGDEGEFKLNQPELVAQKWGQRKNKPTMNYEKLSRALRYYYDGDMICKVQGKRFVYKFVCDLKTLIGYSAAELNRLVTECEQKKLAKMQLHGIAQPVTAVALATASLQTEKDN
Method in brief: as §1

[4] = molecular target: T4, ERG (Homo sapiens, UniProt P11308 1-479); conditions: protein: recombinant; tags: N-terminal GST; dsDNA, one strand shown
T4 sequence: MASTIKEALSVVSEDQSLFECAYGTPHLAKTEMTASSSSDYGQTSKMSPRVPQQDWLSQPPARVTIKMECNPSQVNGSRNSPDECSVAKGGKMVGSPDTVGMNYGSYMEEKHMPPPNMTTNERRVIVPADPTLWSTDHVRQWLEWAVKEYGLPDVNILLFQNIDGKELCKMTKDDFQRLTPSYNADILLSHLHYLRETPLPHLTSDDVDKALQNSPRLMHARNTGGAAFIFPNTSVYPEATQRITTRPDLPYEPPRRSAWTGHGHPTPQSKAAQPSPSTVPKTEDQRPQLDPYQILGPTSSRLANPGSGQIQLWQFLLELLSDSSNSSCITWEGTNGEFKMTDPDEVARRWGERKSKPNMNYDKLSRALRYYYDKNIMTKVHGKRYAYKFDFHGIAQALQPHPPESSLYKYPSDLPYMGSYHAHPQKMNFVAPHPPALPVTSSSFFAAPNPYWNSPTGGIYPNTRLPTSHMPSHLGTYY
Method in brief: as §1

[5] = molecular target: ELF1 (Homo sapiens, UniProt P32519 1-619); conditions: protein: recombinant; tags: N-terminal GST; dsDNA, one strand shown
Chain of ELF1 (P32519 whole entry): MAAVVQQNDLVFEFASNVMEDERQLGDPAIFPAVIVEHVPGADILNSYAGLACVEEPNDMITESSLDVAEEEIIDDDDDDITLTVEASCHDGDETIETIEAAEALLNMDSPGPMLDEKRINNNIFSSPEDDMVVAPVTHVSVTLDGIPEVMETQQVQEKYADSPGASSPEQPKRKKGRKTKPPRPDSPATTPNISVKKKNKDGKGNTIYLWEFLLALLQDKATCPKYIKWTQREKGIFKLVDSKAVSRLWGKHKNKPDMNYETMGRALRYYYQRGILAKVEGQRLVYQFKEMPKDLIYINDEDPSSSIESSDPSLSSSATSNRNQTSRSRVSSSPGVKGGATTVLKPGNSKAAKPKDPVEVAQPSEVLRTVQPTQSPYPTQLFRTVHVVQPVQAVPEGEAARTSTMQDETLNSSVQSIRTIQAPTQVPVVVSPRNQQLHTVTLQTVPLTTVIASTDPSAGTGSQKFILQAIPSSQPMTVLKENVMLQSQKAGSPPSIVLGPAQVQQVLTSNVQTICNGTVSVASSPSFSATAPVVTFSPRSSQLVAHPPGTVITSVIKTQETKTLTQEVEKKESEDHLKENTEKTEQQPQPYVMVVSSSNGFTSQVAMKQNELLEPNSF
Method in brief: as §1

[6] = molecular target: T5, EHF (Homo sapiens, UniProt Q9NZC4 1-300); conditions: protein: recombinant; tags: N-terminal GST; dsDNA, one strand shown
T5 sequence: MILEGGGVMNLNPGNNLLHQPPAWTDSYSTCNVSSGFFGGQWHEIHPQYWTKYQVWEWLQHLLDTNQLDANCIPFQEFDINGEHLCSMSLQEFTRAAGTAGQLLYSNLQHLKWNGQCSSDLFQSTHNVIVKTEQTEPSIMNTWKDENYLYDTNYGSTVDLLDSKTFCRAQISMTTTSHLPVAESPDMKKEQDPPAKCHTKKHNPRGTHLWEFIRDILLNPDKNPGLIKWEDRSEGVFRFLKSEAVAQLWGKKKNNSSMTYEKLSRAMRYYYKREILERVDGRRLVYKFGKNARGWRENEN
Method in brief: as §1

[7] = molecular target: SPI1 (Homo sapiens, UniProt P17947 1-270); conditions: protein: recombinant; tags: N-terminal GST; dsDNA, one strand shown
Method in brief: as §1

[8] = molecular target: SPIB (Homo sapiens, UniProt Q01892 1-262); conditions: protein: recombinant; tags: N-terminal GST; dsDNA, one strand shown
Chain of SPIB (Q01892 whole entry): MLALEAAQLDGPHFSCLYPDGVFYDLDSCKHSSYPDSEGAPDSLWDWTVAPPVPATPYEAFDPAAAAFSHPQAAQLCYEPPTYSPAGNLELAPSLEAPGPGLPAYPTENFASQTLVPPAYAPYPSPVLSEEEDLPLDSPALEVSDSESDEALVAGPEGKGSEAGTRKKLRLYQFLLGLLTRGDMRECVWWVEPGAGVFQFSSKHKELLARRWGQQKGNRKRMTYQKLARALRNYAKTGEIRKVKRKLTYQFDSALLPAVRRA
Method in brief: as §1

[9] = molecular target: T6, ELK3 (Homo sapiens, UniProt P41970 1-407); conditions: protein: recombinant; tags: N-terminal GST; dsDNA, one strand shown
T6 sequence: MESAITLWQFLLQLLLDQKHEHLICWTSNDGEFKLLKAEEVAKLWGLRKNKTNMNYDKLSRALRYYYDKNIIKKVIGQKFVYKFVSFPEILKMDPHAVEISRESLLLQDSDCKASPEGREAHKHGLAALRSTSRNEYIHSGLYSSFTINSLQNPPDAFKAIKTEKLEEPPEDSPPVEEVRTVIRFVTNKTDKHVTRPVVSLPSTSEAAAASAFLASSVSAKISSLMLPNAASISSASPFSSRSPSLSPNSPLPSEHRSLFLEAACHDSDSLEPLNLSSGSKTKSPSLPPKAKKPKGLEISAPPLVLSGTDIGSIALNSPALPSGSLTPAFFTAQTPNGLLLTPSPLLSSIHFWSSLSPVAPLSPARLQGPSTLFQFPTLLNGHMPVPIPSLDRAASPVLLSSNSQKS
Method in brief: as §1

[10] = molecular target: T7, FEV (Homo sapiens, UniProt Q99581 1-238); conditions: protein: recombinant; tags: N-terminal GST; dsDNA, one strand shown
T7 sequence: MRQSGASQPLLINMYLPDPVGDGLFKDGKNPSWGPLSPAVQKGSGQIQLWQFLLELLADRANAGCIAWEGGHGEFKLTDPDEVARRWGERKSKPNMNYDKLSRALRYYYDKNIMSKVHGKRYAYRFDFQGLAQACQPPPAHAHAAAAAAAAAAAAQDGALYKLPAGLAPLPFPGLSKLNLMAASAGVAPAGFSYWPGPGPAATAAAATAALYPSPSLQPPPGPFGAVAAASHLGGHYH
Method in brief: as §1

[11] = molecular target: ETV5 (Homo sapiens, UniProt P41161 1-510); conditions: protein: recombinant; tags: N-terminal GST; dsDNA, one strand shown
Chain of ETV5 (P41161 whole entry): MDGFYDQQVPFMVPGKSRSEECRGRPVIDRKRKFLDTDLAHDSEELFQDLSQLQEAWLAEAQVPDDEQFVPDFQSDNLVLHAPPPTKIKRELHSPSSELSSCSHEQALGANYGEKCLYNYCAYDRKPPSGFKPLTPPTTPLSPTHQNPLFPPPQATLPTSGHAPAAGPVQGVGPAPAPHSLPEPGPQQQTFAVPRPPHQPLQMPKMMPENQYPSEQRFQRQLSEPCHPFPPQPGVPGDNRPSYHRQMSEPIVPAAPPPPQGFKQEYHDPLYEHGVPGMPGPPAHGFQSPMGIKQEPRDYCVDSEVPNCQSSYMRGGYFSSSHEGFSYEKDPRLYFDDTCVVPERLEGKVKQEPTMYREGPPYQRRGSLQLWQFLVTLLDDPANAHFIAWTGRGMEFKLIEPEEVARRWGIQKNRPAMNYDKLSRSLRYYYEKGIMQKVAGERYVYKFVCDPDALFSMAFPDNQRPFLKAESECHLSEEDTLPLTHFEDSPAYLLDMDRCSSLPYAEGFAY
Method in brief: as §1

[12] = molecular target: HSF1 (Homo sapiens, UniProt Q00613 1-529); conditions: protein: recombinant; tags: N-terminal GST; chain copies: 3; dsDNA, one strand shown
Chain of HSF1 (Q00613 whole entry): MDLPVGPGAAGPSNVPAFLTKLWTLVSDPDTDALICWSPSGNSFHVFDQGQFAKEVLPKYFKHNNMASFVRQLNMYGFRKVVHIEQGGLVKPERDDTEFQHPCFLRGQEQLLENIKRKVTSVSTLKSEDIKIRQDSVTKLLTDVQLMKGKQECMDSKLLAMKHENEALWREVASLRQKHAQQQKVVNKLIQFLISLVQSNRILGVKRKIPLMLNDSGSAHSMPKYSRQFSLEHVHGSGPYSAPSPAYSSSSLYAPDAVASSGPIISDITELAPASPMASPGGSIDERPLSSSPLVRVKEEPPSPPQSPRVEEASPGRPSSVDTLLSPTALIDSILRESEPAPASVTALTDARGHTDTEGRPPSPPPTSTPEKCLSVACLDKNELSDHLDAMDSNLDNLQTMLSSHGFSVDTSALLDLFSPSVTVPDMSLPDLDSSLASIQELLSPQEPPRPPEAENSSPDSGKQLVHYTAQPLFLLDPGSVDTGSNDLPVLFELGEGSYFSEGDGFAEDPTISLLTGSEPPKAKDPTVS
Method in brief: as §1

[13] = molecular target: T8, SPIC (Homo sapiens, UniProt Q8N5J4 1-248); conditions: protein: recombinant; tags: N-terminal GST; dsDNA, one strand shown
T8 sequence: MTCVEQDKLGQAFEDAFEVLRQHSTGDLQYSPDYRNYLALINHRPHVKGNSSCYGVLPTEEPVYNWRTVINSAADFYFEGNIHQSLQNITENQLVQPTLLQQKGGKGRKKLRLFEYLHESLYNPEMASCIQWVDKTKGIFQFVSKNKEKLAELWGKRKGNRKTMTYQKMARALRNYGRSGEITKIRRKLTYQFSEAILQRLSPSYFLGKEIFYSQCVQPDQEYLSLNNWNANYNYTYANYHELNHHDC
Method in brief: as §1

[14] = molecular target: ELF4 (Homo sapiens, UniProt Q99607 1-663); conditions: protein: recombinant; tags: N-terminal GST; dsDNA, one strand shown
Chain of ELF4 (Q99607 whole entry): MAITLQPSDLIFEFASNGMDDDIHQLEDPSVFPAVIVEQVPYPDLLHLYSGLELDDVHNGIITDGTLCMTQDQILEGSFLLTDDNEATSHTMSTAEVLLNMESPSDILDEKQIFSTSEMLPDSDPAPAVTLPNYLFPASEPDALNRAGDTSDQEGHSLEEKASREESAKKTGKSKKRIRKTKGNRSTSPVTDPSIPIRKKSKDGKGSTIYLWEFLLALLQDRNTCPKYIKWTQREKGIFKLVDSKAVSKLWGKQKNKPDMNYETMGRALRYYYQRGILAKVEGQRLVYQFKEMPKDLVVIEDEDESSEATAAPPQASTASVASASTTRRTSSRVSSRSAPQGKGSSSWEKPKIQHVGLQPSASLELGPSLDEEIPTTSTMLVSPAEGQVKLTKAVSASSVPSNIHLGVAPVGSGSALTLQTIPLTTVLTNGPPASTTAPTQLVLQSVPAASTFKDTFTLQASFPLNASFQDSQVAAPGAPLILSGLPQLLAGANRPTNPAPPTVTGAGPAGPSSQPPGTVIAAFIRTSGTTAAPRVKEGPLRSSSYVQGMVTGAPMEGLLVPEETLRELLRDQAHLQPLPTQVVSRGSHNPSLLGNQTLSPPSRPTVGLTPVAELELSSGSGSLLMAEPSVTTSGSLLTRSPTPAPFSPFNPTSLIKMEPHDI
Method in brief: as §1

[15] = molecular target: T9, ELK4 (Homo sapiens, UniProt P28324-2 1-405); conditions: protein: recombinant; tags: N-terminal GST; dsDNA, one strand shown
T9 sequence: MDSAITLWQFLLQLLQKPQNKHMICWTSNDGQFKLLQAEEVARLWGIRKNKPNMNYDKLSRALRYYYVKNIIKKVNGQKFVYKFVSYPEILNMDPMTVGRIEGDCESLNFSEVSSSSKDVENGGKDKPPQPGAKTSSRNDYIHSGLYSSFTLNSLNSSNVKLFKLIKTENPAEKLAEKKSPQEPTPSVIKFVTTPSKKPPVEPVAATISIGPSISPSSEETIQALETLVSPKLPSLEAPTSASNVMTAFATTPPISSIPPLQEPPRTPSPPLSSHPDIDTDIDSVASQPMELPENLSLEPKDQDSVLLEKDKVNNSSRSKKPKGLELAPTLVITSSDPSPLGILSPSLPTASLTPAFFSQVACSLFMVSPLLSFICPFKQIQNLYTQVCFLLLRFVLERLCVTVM
Method in brief: as §1

[16] = molecular target: T10, ETV2 (Homo sapiens, UniProt O00321 1-342); conditions: protein: recombinant; tags: N-terminal GST; dsDNA, one strand shown
T10 sequence: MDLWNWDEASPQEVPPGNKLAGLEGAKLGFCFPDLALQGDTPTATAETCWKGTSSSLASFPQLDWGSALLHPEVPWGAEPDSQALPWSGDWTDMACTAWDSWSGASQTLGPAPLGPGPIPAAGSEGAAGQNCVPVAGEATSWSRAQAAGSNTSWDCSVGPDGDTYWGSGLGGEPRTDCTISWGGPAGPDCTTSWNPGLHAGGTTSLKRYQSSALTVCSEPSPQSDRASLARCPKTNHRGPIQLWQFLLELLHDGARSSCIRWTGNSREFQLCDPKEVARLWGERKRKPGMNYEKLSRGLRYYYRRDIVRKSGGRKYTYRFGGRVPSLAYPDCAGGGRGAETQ
Method in brief: as §1

[17] = molecular target: T11, ELF3 (Homo sapiens, UniProt P78545 1-371); conditions: protein: recombinant; tags: N-terminal GST; dsDNA, one strand shown
T11 sequence: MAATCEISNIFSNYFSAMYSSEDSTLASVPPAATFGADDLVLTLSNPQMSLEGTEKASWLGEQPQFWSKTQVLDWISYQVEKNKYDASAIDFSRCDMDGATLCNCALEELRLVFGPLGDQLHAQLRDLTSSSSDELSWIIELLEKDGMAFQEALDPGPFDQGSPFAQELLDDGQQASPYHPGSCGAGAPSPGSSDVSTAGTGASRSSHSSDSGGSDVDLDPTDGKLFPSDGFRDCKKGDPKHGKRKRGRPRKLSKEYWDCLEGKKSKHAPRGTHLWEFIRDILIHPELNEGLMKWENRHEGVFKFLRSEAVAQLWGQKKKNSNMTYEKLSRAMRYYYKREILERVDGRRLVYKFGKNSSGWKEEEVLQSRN
Method in brief: as §1

[18] = molecular target: CRX (Homo sapiens, UniProt O43186 1-299); conditions: protein: recombinant; tags: N-terminal GST; dsDNA, one strand shown
Chain of CRX (O43186 whole entry): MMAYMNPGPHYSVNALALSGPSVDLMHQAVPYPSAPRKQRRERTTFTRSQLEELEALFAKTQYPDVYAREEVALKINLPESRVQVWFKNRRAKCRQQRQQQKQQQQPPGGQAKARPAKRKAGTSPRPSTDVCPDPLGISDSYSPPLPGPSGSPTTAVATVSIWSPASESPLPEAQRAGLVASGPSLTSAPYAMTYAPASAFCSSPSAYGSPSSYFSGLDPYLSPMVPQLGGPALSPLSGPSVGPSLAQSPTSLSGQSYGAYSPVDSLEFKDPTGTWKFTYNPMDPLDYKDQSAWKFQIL
Method in brief: as §1

[19] = molecular target: ETV1 (Homo sapiens, UniProt P50549 1-477); conditions: protein: recombinant; tags: N-terminal GST; dsDNA, one strand shown
Chain of ETV1 (P50549 whole entry): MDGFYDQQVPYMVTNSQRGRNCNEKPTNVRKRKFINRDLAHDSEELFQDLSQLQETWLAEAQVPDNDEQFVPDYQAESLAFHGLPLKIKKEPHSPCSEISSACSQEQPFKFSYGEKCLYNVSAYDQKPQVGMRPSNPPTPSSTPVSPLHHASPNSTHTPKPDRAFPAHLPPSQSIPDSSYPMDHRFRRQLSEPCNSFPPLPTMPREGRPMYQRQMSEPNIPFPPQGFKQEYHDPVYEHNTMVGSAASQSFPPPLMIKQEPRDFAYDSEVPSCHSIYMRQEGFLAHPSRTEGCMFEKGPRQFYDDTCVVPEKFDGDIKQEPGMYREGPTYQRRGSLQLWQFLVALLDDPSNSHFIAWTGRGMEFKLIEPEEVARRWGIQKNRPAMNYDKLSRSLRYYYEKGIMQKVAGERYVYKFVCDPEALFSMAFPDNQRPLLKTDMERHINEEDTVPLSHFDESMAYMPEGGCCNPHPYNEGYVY
Method in brief: as §1

For GTATCC, the binding signal [1] was 1.88 fold enrichment (6-mer frequency, TF over GST control), the binding signal [2] was 1.9 fold enrichment (6-mer frequency, TF over GST control) and the binding signal [3] was 1.78 fold enrichment (6-mer frequency, TF over GST control). For the same sequence, the binding signal [4] was 1.89 fold enrichment (6-mer frequency, TF over GST control), the binding signal [5] was 1.89 fold enrichment (6-mer frequency, TF over GST control) and the binding signal [6] was 1.92 fold enrichment (6-mer frequency, TF over GST control). For the same sequence, the binding signal [7] was 1.7 fold enrichment (6-mer frequency, TF over GST control), the binding signal [8] was 1.89 fold enrichment (6-mer frequency, TF over GST control) and the binding signal [9] was 1.88 fold enrichment (6-mer frequency, TF over GST control). The binding signal [10] was 2.08 fold enrichment (6-mer frequency, TF over GST control), the binding signal [11] was 2.05 fold enrichment (6-mer frequency, TF over GST control) and the binding signal [12] was 1.14 fold enrichment (6-mer frequency, TF over GST control). For the same sequence, the binding signal [13] was 1.96 fold enrichment (6-mer frequency, TF over GST control), the binding signal [14] was 1.85 fold enrichment (6-mer frequency, TF over GST control) and the binding signal [15] was 1.74 fold enrichment (6-mer frequency, TF over GST control). The binding signal [16] was 1.78 fold enrichment (6-mer frequency, TF over GST control), the binding signal [17] was 1.69 fold enrichment (6-mer frequency, TF over GST control) and the binding signal [18] was 1.22 fold enrichment (6-mer frequency, TF over GST control). For the same sequence, the binding signal [19] was 1.86 fold enrichment (6-mer frequency, TF over GST control).
